The supplement of paper PMC6411743
± gives the standard deviation of the averaged measurements. About 6,200 targets were measured; listed, in parts, are those with the largest changes and a random draw of the rest.

Compound: Nc1ncnc2c1ncn2[C@@H]1O[C@H](COP(=O)(O)OP(=O)(O)NP(=O)(O)O)[C@@H](O)[C@H]1O [adenylyl imidodiphosphate]
Test: NP40-soluble protein abundance relative to vehicle (solubility fold change) (ratio); higher = more soluble protein in presence of AMP-PNP
In short: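 In three independent experiments, Jurkat crude lysate made by Dounce homogenisation was treated for 10 min at room temperature and then 3 min at 37 °C with eight concentrations ranging from 0.1 to 10 mM. It was then solubilised with 0.8% NP40 plus benzonase for 60 min at 4 °C and ultracentrifuged. The supernatant was TMT-labelled for LC-MS/MS, and each value is the fold change against the detergent-processed vehicle for the same replicate, using vsn-normalised intensities.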

UniProt Q96CN5, sequence (Q96CN5 whole entry): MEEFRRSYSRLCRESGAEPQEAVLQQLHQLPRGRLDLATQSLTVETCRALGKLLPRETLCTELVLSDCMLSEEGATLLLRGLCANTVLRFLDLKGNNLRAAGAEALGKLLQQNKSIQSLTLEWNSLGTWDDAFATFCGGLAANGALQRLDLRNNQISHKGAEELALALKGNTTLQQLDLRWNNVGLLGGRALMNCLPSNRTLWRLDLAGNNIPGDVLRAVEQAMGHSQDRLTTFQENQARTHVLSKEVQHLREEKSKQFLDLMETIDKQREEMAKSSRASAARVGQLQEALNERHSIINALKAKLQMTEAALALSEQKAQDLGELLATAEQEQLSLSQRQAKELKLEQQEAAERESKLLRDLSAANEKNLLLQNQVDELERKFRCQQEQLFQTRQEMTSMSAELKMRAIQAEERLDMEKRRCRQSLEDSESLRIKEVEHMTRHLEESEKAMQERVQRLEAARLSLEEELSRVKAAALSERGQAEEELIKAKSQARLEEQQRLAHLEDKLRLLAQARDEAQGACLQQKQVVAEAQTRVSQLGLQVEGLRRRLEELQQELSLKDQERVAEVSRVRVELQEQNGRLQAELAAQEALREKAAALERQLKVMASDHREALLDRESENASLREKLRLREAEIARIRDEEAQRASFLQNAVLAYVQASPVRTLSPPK
UniProt Q9BQ67, sequence (Q9BQ67 whole entry): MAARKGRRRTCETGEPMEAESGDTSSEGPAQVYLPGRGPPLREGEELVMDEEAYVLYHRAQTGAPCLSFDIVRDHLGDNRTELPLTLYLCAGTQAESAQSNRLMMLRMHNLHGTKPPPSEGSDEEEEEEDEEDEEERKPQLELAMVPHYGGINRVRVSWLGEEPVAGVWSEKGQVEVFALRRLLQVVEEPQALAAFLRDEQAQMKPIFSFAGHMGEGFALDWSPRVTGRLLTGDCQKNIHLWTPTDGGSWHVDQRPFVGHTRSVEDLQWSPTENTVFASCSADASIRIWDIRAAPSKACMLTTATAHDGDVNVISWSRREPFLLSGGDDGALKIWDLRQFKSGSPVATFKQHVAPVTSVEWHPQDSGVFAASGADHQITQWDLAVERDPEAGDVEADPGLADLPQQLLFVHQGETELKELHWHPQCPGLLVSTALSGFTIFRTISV
UniProt Q9NR45, sequence (Q9NR45 whole entry): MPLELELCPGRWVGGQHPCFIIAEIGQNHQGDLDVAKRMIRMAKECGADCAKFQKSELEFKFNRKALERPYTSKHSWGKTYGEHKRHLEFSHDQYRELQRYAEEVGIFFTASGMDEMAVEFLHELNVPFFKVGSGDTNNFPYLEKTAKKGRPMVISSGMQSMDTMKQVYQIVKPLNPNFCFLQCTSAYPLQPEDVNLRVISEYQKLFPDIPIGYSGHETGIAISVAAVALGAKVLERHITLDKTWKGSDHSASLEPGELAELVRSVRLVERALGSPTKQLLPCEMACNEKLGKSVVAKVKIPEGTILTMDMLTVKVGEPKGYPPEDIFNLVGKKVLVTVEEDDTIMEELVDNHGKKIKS
UniProt Q9UK76, sequence (Q9UK76 whole entry): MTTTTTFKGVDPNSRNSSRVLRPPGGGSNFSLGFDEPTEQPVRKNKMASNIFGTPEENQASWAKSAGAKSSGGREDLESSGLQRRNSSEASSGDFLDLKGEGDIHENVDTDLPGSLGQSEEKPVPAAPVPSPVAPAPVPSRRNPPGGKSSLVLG
UniProt Q9H9E1, sequence (Q9H9E1 whole entry): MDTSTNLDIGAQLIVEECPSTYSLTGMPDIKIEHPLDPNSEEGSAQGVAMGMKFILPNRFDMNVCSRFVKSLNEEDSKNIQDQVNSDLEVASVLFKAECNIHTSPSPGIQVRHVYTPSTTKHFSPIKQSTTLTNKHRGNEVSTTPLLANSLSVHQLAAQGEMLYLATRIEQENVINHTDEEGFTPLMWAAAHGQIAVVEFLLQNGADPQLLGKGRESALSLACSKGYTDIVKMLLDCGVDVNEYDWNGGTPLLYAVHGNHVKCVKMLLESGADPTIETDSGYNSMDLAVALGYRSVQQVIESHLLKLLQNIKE
UniProt Q9H6A9, sequence (Q9H6A9 whole entry): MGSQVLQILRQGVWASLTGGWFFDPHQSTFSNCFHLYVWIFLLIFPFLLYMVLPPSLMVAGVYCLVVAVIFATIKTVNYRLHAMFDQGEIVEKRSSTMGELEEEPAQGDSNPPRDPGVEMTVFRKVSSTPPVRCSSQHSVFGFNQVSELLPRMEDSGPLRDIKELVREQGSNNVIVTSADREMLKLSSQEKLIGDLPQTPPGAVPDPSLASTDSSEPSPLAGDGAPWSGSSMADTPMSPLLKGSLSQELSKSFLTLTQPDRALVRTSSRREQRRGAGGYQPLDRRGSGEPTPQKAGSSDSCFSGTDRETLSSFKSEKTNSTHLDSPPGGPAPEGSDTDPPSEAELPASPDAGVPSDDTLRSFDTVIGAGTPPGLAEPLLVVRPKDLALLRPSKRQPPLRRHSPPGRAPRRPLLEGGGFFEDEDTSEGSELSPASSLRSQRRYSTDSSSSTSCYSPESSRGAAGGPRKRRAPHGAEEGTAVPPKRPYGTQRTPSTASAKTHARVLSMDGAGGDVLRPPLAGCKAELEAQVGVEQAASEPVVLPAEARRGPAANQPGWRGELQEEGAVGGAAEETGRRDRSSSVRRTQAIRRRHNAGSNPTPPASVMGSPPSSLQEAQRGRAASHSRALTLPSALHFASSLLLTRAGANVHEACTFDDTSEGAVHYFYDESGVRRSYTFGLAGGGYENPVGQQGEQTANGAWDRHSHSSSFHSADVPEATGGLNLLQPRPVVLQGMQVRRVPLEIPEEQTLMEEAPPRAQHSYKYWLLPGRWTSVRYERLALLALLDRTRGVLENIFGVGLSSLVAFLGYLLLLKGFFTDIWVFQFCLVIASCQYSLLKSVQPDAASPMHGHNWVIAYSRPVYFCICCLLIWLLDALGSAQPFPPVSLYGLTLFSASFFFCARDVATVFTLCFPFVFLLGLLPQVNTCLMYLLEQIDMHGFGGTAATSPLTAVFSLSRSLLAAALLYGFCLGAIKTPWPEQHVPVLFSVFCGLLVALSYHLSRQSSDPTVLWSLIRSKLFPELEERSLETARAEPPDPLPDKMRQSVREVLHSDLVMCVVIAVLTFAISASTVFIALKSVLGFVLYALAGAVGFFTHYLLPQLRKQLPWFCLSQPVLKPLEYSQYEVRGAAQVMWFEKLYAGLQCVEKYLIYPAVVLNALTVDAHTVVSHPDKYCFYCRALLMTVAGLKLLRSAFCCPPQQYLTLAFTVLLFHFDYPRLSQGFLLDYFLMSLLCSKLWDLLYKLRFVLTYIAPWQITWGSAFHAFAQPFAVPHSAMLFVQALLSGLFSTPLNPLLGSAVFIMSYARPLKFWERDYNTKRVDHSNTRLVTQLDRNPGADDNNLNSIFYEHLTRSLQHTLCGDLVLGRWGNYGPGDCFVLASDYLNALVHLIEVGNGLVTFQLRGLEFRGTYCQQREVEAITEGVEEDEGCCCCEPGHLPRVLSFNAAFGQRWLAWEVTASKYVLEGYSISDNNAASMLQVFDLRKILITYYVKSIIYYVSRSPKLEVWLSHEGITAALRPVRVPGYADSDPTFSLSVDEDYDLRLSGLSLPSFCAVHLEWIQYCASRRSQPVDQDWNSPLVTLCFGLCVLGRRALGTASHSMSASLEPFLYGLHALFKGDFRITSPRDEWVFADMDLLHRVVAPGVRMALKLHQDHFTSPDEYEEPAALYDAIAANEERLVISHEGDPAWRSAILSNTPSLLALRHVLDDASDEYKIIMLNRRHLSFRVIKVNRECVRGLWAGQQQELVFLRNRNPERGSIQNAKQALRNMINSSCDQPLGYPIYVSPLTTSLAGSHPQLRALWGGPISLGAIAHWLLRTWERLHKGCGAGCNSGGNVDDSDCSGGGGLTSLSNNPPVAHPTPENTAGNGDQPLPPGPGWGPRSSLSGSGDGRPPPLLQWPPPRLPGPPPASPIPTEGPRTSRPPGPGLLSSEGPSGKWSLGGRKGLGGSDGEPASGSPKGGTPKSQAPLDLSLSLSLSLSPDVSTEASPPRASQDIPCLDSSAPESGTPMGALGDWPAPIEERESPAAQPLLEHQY
UniProt Q9HC36, sequence (Q9HC36 whole entry): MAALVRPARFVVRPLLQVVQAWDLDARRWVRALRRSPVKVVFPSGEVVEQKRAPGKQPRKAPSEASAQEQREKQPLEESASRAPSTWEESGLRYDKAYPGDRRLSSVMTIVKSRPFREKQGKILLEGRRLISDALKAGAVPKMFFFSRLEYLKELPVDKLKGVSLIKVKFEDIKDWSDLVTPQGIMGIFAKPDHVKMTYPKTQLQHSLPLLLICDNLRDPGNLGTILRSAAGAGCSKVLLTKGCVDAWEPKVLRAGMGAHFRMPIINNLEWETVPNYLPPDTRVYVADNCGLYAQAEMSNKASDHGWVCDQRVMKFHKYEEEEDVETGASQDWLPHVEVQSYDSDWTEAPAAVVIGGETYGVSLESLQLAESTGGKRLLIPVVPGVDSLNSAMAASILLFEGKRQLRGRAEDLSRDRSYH
UniProt Q9BSU1, sequence (Q9BSU1 whole entry): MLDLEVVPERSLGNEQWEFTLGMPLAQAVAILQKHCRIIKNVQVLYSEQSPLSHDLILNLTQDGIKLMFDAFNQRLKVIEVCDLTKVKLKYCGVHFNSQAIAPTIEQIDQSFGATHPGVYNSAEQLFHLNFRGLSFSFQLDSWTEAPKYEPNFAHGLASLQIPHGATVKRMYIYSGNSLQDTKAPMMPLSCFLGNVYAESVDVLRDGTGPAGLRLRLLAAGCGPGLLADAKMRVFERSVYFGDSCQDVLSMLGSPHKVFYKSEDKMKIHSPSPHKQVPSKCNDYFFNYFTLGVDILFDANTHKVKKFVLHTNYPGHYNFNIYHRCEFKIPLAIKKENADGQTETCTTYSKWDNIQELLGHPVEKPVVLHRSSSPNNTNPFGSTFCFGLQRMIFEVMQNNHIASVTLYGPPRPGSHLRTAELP
UniProt Q96NT0, sequence (Q96NT0 whole entry): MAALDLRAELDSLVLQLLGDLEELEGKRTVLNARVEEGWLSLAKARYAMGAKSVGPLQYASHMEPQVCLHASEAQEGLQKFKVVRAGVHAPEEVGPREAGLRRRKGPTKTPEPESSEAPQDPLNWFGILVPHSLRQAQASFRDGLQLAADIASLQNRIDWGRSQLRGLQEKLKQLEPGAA

Target	NP40-soluble protein abundance (concentration: 1mM)	NP40-soluble protein abundance (concentration: 2mM)	NP40-soluble protein abundance (concentration: 4mM)	NP40-soluble protein abundance (concentration: 6mM)	NP40-soluble protein abundance (concentration: 8mM)	NP40-soluble protein abundance (concentration: 10mM)
PARP12 (UniProt Q9H0J9)	0.982 ± 0.046	0.946 ± 0.042	1.01 ± 0.022	0.991 ± 0.015	1.04 ± 0.029	1.01 ± 0.023
UniProt Q9NVM9	1.03 ± 0.027	1.02 ± 0.04	1.05 ± 0.033	1.02 ± 0.069	1.03 ± 0.075	1.03 ± 0.063
UniProt Q9H6A9|Q9H6A9-2	1.01 ± 0.016	1.02 ± 0.027	0.98826 ± 0.00019	0.989 ± 0.028	0.9847 ± 0.0089	0.9795 ± 0.0059
UniProt Q9ULV4|Q9ULV4-2|Q9ULV4-3	1.07 ± 0.04	1.11 ± 0.056	1.12 ± 0.026	1.26 ± 0.015	1.33 ± 0.018	1.39 ± 0.037
UniProt Q9HC36	1.05 ± 0.047	1.1 ± 0.088	1.23 ± 0.12	1.37 ± 0.18	1.51 ± 0.22	1.6 ± 0.28
UniProt Q9BU76|Q9BU76-4	1.03 ± 0.04	1.04 ± 0.052	1 ± 0.067	1.01 ± 0.035	0.99 ± 0.031	0.989 ± 0.038
GRWD1 (UniProt Q9BQ67)	1.09 ± 0.064	1.01 ± 0.089	1.11 ± 0.068	1.05 ± 0.043	1.11 ± 0.073	1.04 ± 0.045
ANKRA2 (UniProt Q9H9E1)	0.912 ± 0.057	0.91 ± 0.023	0.911 ± 0.025	0.97 ± 0.087	0.99 ± 0.058	0.963 ± 0.05
PSMB7 (UniProt Q99436)	0.946 ± 0.04	0.909 ± 0.061	0.906 ± 0.057	0.928 ± 0.086	0.918 ± 0.081	0.9 ± 0.13
C16orf70 (UniProt Q9BSU1)	1.01 ± 0.056	0.978 ± 0.029	0.982 ± 0.042	1.01 ± 0.018	1.02 ± 0.02	1.05 ± 0.02
UniProt Q9NSG2|Q9NSG2-2|Q9NSG2-3	0.991 ± 0.028	0.991 ± 0.015	0.993 ± 0.011	0.955 ± 0.022	0.964 ± 0.031	0.968 ± 0.015
LRRC45 (UniProt Q96CN5)	0.977 ± 0.065	0.919 ± 0.029	0.969 ± 0.022	0.97 ± 0.015	1 ± 0.032	0.956 ± 0.03
PUS3 (UniProt Q9BZE2)	1.01 ± 0.013	0.997 ± 0.0053	1 ± 0.026	1.03 ± 0.054	0.978 ± 0.032	0.974 ± 0.019
UniProt Q9NUY8|Q9NUY8-2	0.961 ± 0.0094	0.999 ± 0.026	0.986 ± 0.014	1 ± 0.035	0.991 ± 0.027	1.01 ± 0.031
CCDC115 (UniProt Q96NT0)	0.994 ± 0.046	1.01 ± 0.043	1.01 ± 0.035	1 ± 0.04	0.968 ± 0.06	0.992 ± 0.041
NANS (UniProt Q9NR45)	0.981 ± 0.015	0.932 ± 0.043	0.939 ± 0.011	0.954 ± 0.015	0.948 ± 0.036	0.918 ± 0.027
UniProt Q9H0W9|Q9H0W9-2	0.99 ± 0.035	0.972 ± 0.036	0.973 ± 0.029	0.974 ± 0.012	0.949 ± 0.043	0.935 ± 0.037
MRPL9 (UniProt Q9BYD2)	1.04 ± 0.13	0.967 ± 0.13	1.03 ± 0.075	0.982 ± 0.09	1.01 ± 0.072	0.972 ± 0.15
UniProt Q9Y4E8|Q9Y4E8-3	0.967 ± 0.013	0.963 ± 0.032	1.02 ± 0.041	1 ± 0.048	0.993 ± 0.065	1.01 ± 0.027
UniProt Q9H0A0|Q9H0A0-2|A0A087WV29	1.47 ± 0.19	1.5 ± 0.19	1.62 ± 0.21	1.66 ± 0.17	1.79 ± 0.25	1.8 ± 0.17
UniProt Q9UK76	1.08 ± 0.088	1.1 ± 0.08	1.03 ± 0.067	0.982 ± 0.092	0.893 ± 0.037	0.973 ± 0.1
UniProt Q9H8P0|H0Y9P9	0.933 ± 0.084	0.9132 ± 0.0065	0.948 ± 0.063	0.999 ± 0.14	1.02 ± 0.12	1.05 ± 0.15
NCOA5 (UniProt Q9HCD5)	1.09 ± 0.062	1.18 ± 0.039	1.37 ± 0.081	1.73 ± 0.1	1.89 ± 0.14	2.17 ± 0.35
UniProt Q96T76|Q96T76-8|Q96T76-9	0.964 ± 0.013	0.929 ± 0.082	0.972 ± 0.032	0.987 ± 0.036	1.002 ± 0.0053	0.9354 ± 0.0075
AMDHD2 (UniProt Q9Y303)	0.968 ± 0.016	0.923 ± 0.048	0.949 ± 0.024	0.954 ± 0.024	0.948 ± 0.02	0.922 ± 0.033
UniProt Q99571|Q99571-2|F6SFZ6	0.986 ± 0.019	0.959 ± 0.019	0.971 ± 0.019	1.014 ± 0.0026	1.012 ± 0.0075	1.01 ± 0.039
UniProt Q9UMZ2|Q9UMZ2-5|Q9UMZ2-9	1.02 ± 0.035	1.05 ± 0.064	1.03 ± 0.031	0.978 ± 0.035	0.955 ± 0.021	0.981 ± 0.037
XPO7 (UniProt Q9UIA9)	0.973 ± 0.036	0.932 ± 0.035	0.96 ± 0.019	0.958 ± 0.037	0.966 ± 0.015	0.939 ± 0.03
